Gli-Sufu block – Gli-Sufu pathway antagonism. Sufu-KO-LIGHT fibroblasts, Gli luciferase reporter luminescence. 0.74% of 340,000 active. AID 588413. inhibition, % at 5 µM;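 active = inhibition above about 55%, limit read from the data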;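 note: 0% = DMSO-treated cells and 100% = wells with medium but no cells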
NCOA3 inh – inhibits human SRC3 coactivator; 0.17% of 360,000 active; HEK293 GAL4-SRC3 luciferase reporter, luminescence; inhibition, % at 3.6 µM; Q9Y6Q9;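 active = inhibition above a per-campaign cutoff, the mean of all compounds plus 3 SD, cut at about 60% in these data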;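 note: 0% = DMSO-treated cells and 100% = gossypol-treated cells at 36 µM; higher means less SRC3-driven luciferase light from the GAL4 reporter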
NCOA1 inh – human NCOA1 inhibition; HEK293 GAL4-SRC1 luciferase reporter, luminescence; 0.12% of 360,000 active; inhibition, % at 3.6 µM;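 active = inhibition above the campaign mean plus 3 SD, with each screening campaign given its own cutoff, cut at about 60% in these data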;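 note: 0% = DMSO treated cells and 100% = gossypol at 36 µM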
Target sequence (Q15788 whole entry, looked up, the tested form may be a part): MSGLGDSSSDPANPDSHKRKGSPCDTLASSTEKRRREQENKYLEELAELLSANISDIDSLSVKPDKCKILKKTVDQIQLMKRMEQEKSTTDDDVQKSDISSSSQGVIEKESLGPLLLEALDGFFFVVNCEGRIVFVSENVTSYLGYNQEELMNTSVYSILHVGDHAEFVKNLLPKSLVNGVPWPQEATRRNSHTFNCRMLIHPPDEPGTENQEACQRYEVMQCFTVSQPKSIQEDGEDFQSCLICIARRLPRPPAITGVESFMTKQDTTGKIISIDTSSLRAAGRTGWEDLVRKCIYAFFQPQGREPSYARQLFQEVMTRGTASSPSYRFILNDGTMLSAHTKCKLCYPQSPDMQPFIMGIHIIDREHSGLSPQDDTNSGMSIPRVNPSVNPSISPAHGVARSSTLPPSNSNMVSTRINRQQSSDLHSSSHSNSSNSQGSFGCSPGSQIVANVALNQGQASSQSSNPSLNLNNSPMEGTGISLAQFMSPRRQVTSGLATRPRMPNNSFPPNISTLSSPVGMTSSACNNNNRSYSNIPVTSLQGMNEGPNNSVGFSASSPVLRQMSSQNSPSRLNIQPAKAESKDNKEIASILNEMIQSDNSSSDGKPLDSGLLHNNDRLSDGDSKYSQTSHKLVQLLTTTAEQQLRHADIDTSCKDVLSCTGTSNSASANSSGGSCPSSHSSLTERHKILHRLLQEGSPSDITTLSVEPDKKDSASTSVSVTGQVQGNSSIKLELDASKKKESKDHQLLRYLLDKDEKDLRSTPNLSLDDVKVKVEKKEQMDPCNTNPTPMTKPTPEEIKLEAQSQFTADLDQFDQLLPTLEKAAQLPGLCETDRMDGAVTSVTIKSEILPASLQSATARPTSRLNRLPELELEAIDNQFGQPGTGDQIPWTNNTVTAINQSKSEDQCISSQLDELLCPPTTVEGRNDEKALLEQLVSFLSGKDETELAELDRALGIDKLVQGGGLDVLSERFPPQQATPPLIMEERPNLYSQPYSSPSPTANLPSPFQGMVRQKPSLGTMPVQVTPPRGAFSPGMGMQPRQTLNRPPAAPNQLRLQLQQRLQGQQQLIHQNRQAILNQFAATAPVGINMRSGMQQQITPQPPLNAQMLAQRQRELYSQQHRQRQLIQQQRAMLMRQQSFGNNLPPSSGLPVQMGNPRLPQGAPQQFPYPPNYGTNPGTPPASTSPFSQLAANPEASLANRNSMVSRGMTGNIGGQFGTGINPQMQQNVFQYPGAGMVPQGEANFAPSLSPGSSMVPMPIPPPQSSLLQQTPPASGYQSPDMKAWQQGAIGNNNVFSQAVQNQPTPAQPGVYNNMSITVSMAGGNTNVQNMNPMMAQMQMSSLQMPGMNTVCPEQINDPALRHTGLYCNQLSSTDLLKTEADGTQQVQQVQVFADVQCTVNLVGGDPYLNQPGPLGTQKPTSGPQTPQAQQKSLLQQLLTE
NR5A2 inv ag – inverse agonists of human LRH-1 (NR5A2). O00482. HEK293T StAR-luciferase reporter, LRH-1 transfected, 24 h. inhibition, % at 3.6 µM. 0.13% of 360,000 active. AID 602396;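 active = inhibition above the mean inhibition of all tested compounds plus 3 SD, cut at about 73% in these data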;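 note: 0% = DMSO wells and 100% = reporter-only cells lacking LRH-1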
NR2F2 inh – inhibitors of human COUP-TFII (NR2F2). 0.7% of 370,000 active. HEK293T NGFI-A luciferase reporter, luminescence. P24468. AID 686940. inhibition, % at 8.6 µM;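 active = inhibition above a per-plate cutoff, mean inhibition of test wells between control levels plus 3 SD, cut at about 38% in these data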;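 note: cells cotransfected with COUP-TFII expression vector driving the NGFI-A reporter; 0% = median of COUP-TF2 test wells and 100% = reporter-only cells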
SRC2 inh – human SRC2 (NCOA2) inhibition; inhibition, % at 9 µM; 0.17% of 370,000 active; HEK293 GAL4-SRC2 luciferase reporter, luminescence;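 active = inhibition above the mean inhibition of all tested compounds plus 3 SD, set per campaign, cut at about 52% in these data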;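 note: 0% = DMSO treated cells and 100% = cells given Gossypol at 36 µM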
Gal4-VP16 ctr – counter-screen for COUP-TFII antagonists: inhibitors of VP16; inhibition, % at 8.5 µM; HEK293 Gal4-VP16 luciferase reporter, luminescence; 25% of 2,500 active; shares compounds with NR2F2 inh; AID 687007; in the data active = inhibition above about 13%
NR2F2 inh conf – COUP-TFII (NR2F2) inhibition, confirmation assay; shares compounds with NR2F2 inh; HEK293 NGFI-A luciferase reporter, luminescence; inhibition, % at 8.5 µM; 45% of 2,500 active;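 active = mean inhibition over three repeats above a set limit taken from the earlier primary screen, cut at about 38% in these data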;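 note: 100% = cells given the luciferase reporter alone without the COUP-TF2 vector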
Starred values were filed as active, the others as inactive; / = no result shown. The list is not random: actives were taken first. Their share in the collection is about 1.3%.

SMILES | Gli-Sufu block | NCOA3 inh | NCOA1 inh | NR5A2 inv ag | NR2F2 inh | SRC2 inh | Gal4-VP16 ctr | NR2F2 inh conf
CCOc1ccc(/C=C2\SC(=S)N(CCCC(=O)NCCCN3CCOCC3)C2=O)cc1 | 18 | 33 | 33 | 31 | 69* | 84* | 27* | 25
COc1cc(CNc2ncnc3c2[nH]c2ccc(C)cc23)cc(OC)c1 | 31 | 16 | 15 | 11 | 33 | 5 | / | /
O=C(OCc1ccccc1)[C@H](Cc1ccccc1)NC(=O)[C@@H]1CC=C[C@@H]2CCN(C3CCCCC3)C(=O)[C@@H]21 | / | / | / | / | 1 | / | / | /
COc1cccc(NC(=O)Nc2nc3ncccn3c2-c2ccc(C(F)(F)F)cc2)c1 | / | / | / | / | -17 | -4 | / | /
Cn1nccc1C(=O)NC1CCCc2c1cnn2-c1ccc(C(C)(C)C)cc1 (stereo unspecified) | 76* | 34 | 11 | 45 | 69* | 26 | -4 | 69*
CC1(C)CC(=O)C=C(c2ccc(-c3cnc4ccccc4c3)cc2)C1=O | / | -23 | -26 | 7 | 42* | 16 | -62 | 78*
Cc1ccc[n+](CC(=O)/C=C2\N(C)c3ccccc3C2(C)C)c1 | 12 | 8 | 24 | 38 | 42* | 4 | 4 | 28
O=C(N/N=C/c1ccc([N+](=O)[O-])s1)c1ccncc1 | 17 | 26 | -3 | 44 | / | / | / | /
CC(=O)N1c2ccc(S(=O)(=O)N3CCC(C(=O)N4CCC(C)CC4)CC3)cc2CC1C (stereo unspecified) | 28 | 14 | -25 | -15 | 8 | -17 | / | /
COC(=O)c1c(C)n(-c2ccc(OC)cc2)c2ccc(O)cc12 | -10 | 39 | 21 | -1 | 39* | 47 | -7 | 8
O=C(Nc1ccc(Oc2ccccc2)cc1)c1csc(COCCO)n1 | / | 3 | -5 | 25 | 43* | -8 | -26 | 27
CCN(CC)c1ccc(C(=C2C=CC(=[N+](CC)CC)C=C2)c2ccccc2)cc1 | 92* | 62* | 33 | 95* | 105* | 94* | 98* | 113*
CN1CC(=O)N2[C@@H](C[C@]3(c4c[nH]c5ccccc45)c4ccccc4N(S(=O)(=O)c4ccccc4)[C@H]23)C1=O | / | / | / | / | -8 | / | / | /
Cc1cc(C)cc(-n2ncc3c2CCCC3NC(=O)CN2CCCC2=O)c1 (stereo unspecified) | 6 | -10 | -21 | -1 | -17 | 3 | / | /
COCC(C)n1c(C)cc(C(=O)COC(=O)c2cccn2C)c1C (stereo unspecified) | 37 | 43 | 30 | 22 | 57* | 33 | -42 | 50*
COc1ccc(CNC(=O)c2c(N)[nH]c(C(=O)c3ccccc3)c2-c2ccc3ccccc3c2)cc1OC | / | / | / | / | 7 | -21 | / | /
CC(C)C(NC(=O)Cc1ccccc1)C(=O)N1CCN(c2cccc(Cl)c2)CC1 (stereo unspecified) | 10 | 16 | -5 | -21 | 65* | 27 | 1 | 13
Cc1ccc(C(=O)N/N=C/c2ccc([N+](=O)[O-])s2)cc1 | -29 | 56 | 48 | 47 | 53* | 83* | 84* | 93*
CC(C)Oc1ccc(OCCCN2CCCCCC2)cc1 | 5 | 1 | -25 | -3 | 4 | -12 | / | /
Cn1c(CN2CCCCC2)nc2cc(NC(=O)c3ccc(Cl)cc3)ccc21 | -10 | -2 | 10 | 29 | 62* | -17 | -12 | 48*
CN1CCN(CC(=O)Nc2nc3c(s2)CCCC3)CC1 | 5 | 0 | 14 | 4 | -14 | -9 | / | /
Cc1cc(=O)n(-c2ccc(O)cc2)[nH]1 | -1 | 32 | 13 | 18 | 42* | 20 | -5 | -15
COc1ccc(NC(=O)c2ccc(CN3CCN(c4ccccc4)CC3)cc2)cc1 | 13 | -26 | -10 | -1 | 48* | -10 | 0 | 13
COC(=O)c1c(-c2ccc(N(C)C)cc2)sc2ccc(OC)cc12 | 34 | -16 | 0 | 28 | 57* | 61* | 24* | 49*
O=C(NC1CCCCN(Cc2cccc(C(F)(F)F)c2)C1=O)c1ccc(COc2ccccc2)cc1 (stereo unspecified) | / | / | / | / | 66* | 12 | 10 | 62*
SMILES | Gli-Sufu block | NCOA3 inh | NCOA1 inh | NR5A2 inv ag | NR2F2 inh | SRC2 inh | Gal4-VP16 ctr | NR2F2 inh conf
O=C(Nc1ccc(Cn2cccn2)cc1)c1ccc(COc2ccc(Br)cc2)cc1 | 17 | 12 | 9 | -13 | 1 | -5 | / | /
CN(C)S(=O)(=O)N1CCC(Oc2ccc(C(=O)NC3Cc4ccccc4C3)cc2)CC1 | 8 | -2 | -5 | -11 | 23 | -4 | / | /
CC(Cl)C(=O)N1CCC(C(=O)NC2CCCc3ccccc32)CC1 (stereo unspecified) | / | / | / | / | -26 | -7 | / | /
CN1CCN(c2ccc(CNS(=O)(=O)Cc3cccc(C(F)(F)F)c3)cc2)CC1 | 38 | 21 | 37 | 51 | 61* | 18 | -3 | 45*
CC1CCC2C(=O)N(c3ccc(Cc4ccncc4)cc3)C(=O)C2C1 (stereo unspecified) | 43 | 21 | -13 | 31 | 45* | 5 | 5 | 37
CCOc1cc(CNCc2ccccc2)ccc1OCc1ccc(Cl)cc1 | -2 | 6 | -9 | -4 | 28 | 32 | / | /
Cc1ccc(-c2cnc(-c3ccncc3)o2)cc1 | -74 | -72 | -71 | -78 | -49 | -18 | / | /
O=C(N1CCC(C(O)(c2ccccc2)c2ccccc2)CC1)n1ncc(C(O)(c2ccccc2)c2ccccc2)n1 | / | / | / | / | 44* | / | 0 | 11
COc1ccc(C(=O)N2CCCC(CO)C2)cc1OC1CCN(C(C)C)CC1 (stereo unspecified) | / | 4 | -17 | 0 | -4 | 7 | / | /
Cc1cc(C(=O)N/N=C2\CCCc3ccccc32)c(C)o1 | -33 | -30 | -38 | -88 | -28 | -34 | / | /
Cc1cc(C)cc(NC(=O)C2(C(=O)C3CC3)CC(c3ccccc3C(F)(F)F)=NO2)c1 (stereo unspecified) | / | / | / | / | -2 | -9 | / | /
Cc1ccc(-n2c(SCC(=O)Nc3ccc(S(=O)(=O)Nc4cc(C)nc(C)n4)cc3)nnc2-c2cccs2)cc1 | / | / | / | / | 6 | -9 | / | /
CCCCOCC1CN(CCCC)S(=O)(=O)c2c(cccc2N2CCCC2)O1 (stereo unspecified) | / | / | / | / | 3 | 10 | / | /
O=C(CSc1nnnn1C1CCCCC1)Nc1ccccc1F | 0 | -1 | -10 | 10 | 8 | 4 | / | /
Cc1ccc(C(=O)N2c3ccccc3N(Cc3ccccc3)C(=O)C2(C)C)cc1 | 18 | 3 | 3 | 11 | 51* | 20 | -1 | 47*
CCN(CC)S(=O)(=O)c1ccc(/C=C/C(=O)Nc2ccc(F)c(F)c2F)cc1 | 5 | 39 | 36 | 38 | 63* | 8 | -18 | 47*
Cc1c(NC(=O)C2CCCN(S(=O)(=O)c3ccc(F)cc3)C2)c(=O)n(-c2ccccc2)n1C (stereo unspecified) | / | / | / | / | 6 | 0 | / | /

From PubChem
